# Screens as filed in PubChem BioAssay.
# Most compounds without a hit are left out; they make up all but 2.5% or so of the library.
# Granule exo inh – lytic granule exocytosis inhibition; TALL-104 LAMP-1 surface exposure, flow cytometry; cells stimulated with thapsigargin and PMA; inhibition, % at 10 µM; 360,000 tested, 0.66% active;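 active = inhibition above about 55%, limit read from the data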
# PG9 Ab binder – PG9 antibody binding by small molecule; AID 624416; TR-FRET gp120-PG9 antibody binding; 360,000 tested, 0.43% active; inhibition, % at 6.7 µM; in the data active = inhibition above about 8.5%
# rCAG RNA binder – molecules binding r(CAG) RNA repeats; inhibition, % at 3 µM; AID 651821; 370,000 tested, 1.3% active; r(CAG) RNA repeat, TO-PRO-1 dye displacement fluorescence;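 active = inhibition above the plate cutoff, the mean of all test compounds on that plate plus 3 SD, cut at about 35% in these data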;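 also: 0% = DMSO alone and 100% = 100 µM mitoxantrone as full dye displacement; higher means more dye released from RNA so lower well fluorescence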
# ABCB6 inh MLPCN – blocks the human ABCB6 transporter | K562-ABCB6 porphyrin accumulation, flow cytometry, 1 h; hits give low values | 360,000 tested, 0.19% active | AID 602162 | fluorescence ratio to DMSO, % at 10 µM;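 active = fluorescence ratio to DMSO below 75%, the collection mean minus 3 SD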;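 also: signal is porphyrin accumulated inside mitochondria; 100% equals median channel fluorescence of DMSO control wells; lower ratio means ABCB6 inhibition with less porphyrin fluorescence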
# Target sequence (Q9NP58 whole entry, looked up): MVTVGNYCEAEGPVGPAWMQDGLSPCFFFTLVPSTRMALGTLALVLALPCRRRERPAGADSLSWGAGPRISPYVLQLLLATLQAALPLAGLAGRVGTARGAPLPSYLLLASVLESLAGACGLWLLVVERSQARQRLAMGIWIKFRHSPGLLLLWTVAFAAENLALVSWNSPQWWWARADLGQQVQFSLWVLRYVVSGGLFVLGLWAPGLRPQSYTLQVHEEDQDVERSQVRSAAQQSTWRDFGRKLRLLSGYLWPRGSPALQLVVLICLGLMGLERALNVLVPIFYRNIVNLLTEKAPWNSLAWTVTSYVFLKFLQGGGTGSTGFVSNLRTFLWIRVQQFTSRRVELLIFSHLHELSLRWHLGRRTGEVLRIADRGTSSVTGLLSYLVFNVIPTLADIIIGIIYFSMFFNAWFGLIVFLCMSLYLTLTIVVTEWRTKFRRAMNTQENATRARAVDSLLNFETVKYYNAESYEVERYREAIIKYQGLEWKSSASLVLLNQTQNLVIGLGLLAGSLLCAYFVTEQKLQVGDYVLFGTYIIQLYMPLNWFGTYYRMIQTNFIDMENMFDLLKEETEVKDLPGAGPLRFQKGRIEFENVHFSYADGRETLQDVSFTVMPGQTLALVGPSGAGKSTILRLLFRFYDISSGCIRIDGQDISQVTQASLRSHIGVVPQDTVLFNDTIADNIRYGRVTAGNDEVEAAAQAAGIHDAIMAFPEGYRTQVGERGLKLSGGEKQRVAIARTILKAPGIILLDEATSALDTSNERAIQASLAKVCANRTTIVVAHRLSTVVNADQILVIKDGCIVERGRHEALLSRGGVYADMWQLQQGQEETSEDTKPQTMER
# rCAG binder conf – r(CAG) RNA repeat binding, confirmation. inhibition, % at 3 µM. TO-PRO-1 dye displacement fluorescence. 4,300 tested, 70% active. shares compounds with rCAG RNA binder;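 active = inhibition above a per-plate cutoff, the mean inhibition of sample wells plus 3 SD, cut at about 35% in these data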;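 also: loss of TO-PRO-1 fluorescence as compound displaces dye from 1x1 AA loop RNA; 0% = DMSO only wells and 100% = 100 µM mitoxantrone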
# DNA CAG counter – DNA CAG dye complex inhibition counter-screen; shares compounds with rCAG RNA binder; d(CAG) DNA oligo TO-PRO-1 dye displacement, fluorescence; 4,300 tested, 94% active; AID 652068; inhibition, % at 3 µM;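 active = inhibition above its plate's cutoff, the mean test-well inhibition plus 3 SD, cut at about 4.8% in these data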;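 also: 0% = DNA dye mix with DMSO and 100% = 100 µM mitoxantrone; hits displace the dye from DNA and so lower well fluorescence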
# DNA CAG DR – DNA CAG dye complex inhibition, dose response counter-screen. shares compounds with rCAG RNA binder. DNA CAG/GTC duplex TO-PRO-1 dye displacement fluorescence. IC50, µM. 250 tested, 20% active. AID 686960; in the data active = IC50 below about 10 µM
# * marks the source's active call; other numbers are inactive results; i = inactive; ? = inconclusive; nt = not tested or not shown.
SMILES,Granule exo inh,PG9 Ab binder,rCAG RNA binder,ABCB6 inh MLPCN,rCAG binder conf,DNA CAG counter,others
Cc1ccc(-c2nn(-c3ccccc3)cc2C(=O)Nc2ccc(C(=O)O)cc2)cc1,-3.2,0.9,44.4*,102.0,36.9*,8.2*,
C=CCn1c(COc2cc(C)ccc2C(C)C)nnc1SCC(=O)c1c(N)n(C)c(=O)n(C)c1=O,3.0,-0.1,2.3,93.0,nt,nt,
CCN(CC)S(=O)(=O)c1cccc(-c2n[nH]c(=S)n2/N=C/c2ccc(OC(F)F)cc2)c1,0.7,-0.3,78.4*,91.0,63.9*,22.5*,
Cc1ccc([C@@H]2CC=C(C(=O)O)[C@H](c3ccccc3)N2S(=O)(=O)c2ccc(C)cc2)cc1,19.3,-0.4,55.6*,100.0,58.8*,21.9*,
CCOc1cc(/C=N/Nc2ccc(S(=O)(=O)Nc3ccccc3C(=O)O)cc2[N+](=O)[O-])cc(Cl)c1O,6.1,-2.7,66.7*,94.0,92.9*,73.5*,
O=C(NCc1ccccc1)c1ccc2nc(-c3ccco3)c(-c3ccco3)nc2c1,-0.9,1.9,55.9*,107.0,56.1*,25.8*,
Cc1c(CC(=O)O)c(=O)oc2cc(OCc3ccc(Br)cc3)ccc12,-2.9,0.2,40.2*,107.0,46.9*,9.7*,DNA CAG DR=>29.9
Cc1cccc(/C=C(\C(=O)O)c2ccc(S(=O)(=O)N3CCCC3)s2)c1,4.6,-0.2,18.5,102.0,nt,nt,
Nc1ccn([C@@H]2O[C@H](C(=O)N[C@H](Cc3ccccc3)C(=O)NCC(F)(F)F)[C@@H](O)[C@H]2O)c(=O)n1,nt,-1.0,3.6,nt,nt,nt,
CCOC(=O)C1=C(O)/C(=C/c2cn(CC(=O)N3CCCC3)c3ccccc23)SC1=Nc1ccccc1,3.0,nt,nt,87.0,nt,nt,
O=C(NCCCO)c1ccc2nc(-c3ccco3)c(-c3ccco3)nc2c1,0.7,-1.3,22.4,101.0,nt,nt,
CCOc1ccccc1N(CC(=O)NCCSc1ccccc1)S(C)(=O)=O,-3.7,-0.5,-7.5,103.0,nt,nt,
CCOC(=O)c1cccc(NC(=O)CN(C)S(=O)(=O)c2cc(OC)ccc2OC)c1,nt,nt,2.2,nt,nt,nt,
Cc1sc2nc(CN3CCOCC3)nc(NS(=O)(=O)c3cc(Cl)ccc3Cl)c2c1C,5.3,-1.4,53.3*,100.0,46.1*,10.4*,
Cc1ccc(C)c(S(=O)(=O)/N=C2\C=C(NS(=O)(=O)c3ccccc3)C(=O)c3ccccc32)c1,29.9,0.0,67.5*,99.0,90.1*,68.7*,
CCCc1cc(=O)[nH]c(SCC(=O)Nc2cc(S(=O)(=O)N3CCCCC3)ccc2C)n1,0.7,0.8,22.1,100.0,nt,nt,
CC(=O)c1sc(N/N=C/c2cccc(O)c2)nc1C,1.7,-1.9,5.0,99.0,nt,nt,
Cc1ccc(C(=O)Nc2nc(=O)n(C(=O)c3ccccc3Cl)s2)cc1,3.6,-0.5,47.8*,97.0,63.4*,17.2*,
O=[N+]([O-])c1ccc2nc(NS(=O)(=O)c3ccccc3[N+](=O)[O-])sc2c1,-1.4,-1.2,40.5*,108.0,39.4*,12.1*,
O=C(O)c1ccc(-n2cccc2/C=N\NC(=O)c2cc3cc(Br)ccc3o2)cc1,-1.1,0.5,49.7*,97.0,46.3*,14.8*,
O=C(O)Cc1ccc(N=Nc2c(O)c(C(=O)O)cc3ccccc23)cc1,?,-3.5,87.0*,98.0,58.1*,23.3*,
Cc1ccc(/C=N/n2c(-c3ccccc3)n[nH]c2=S)cc1,-0.5,-0.8,18.3,98.0,nt,nt,
COc1ccc(-c2ccc(NS(=O)(=O)c3cc([N+](=O)[O-])c(C)c([N+](=O)[O-])c3)cc2)nn1,-0.8,-2.7,55.5*,98.0,42.5*,15.1*,
Nc1c(C(=O)NCc2ccc3c(c2)OCO3)c2nc3ccccc3nc2n1CCCN1CCOCC1,11.7,-0.4,8.9,97.0,nt,nt,
Cc1ccc(-c2nc(Nc3cccc(O)c3)c3ccccc3n2)cc1,13.3,-3.0,37.1*,92.0,32.3,10.2*,
SMILES,Granule exo inh,PG9 Ab binder,rCAG RNA binder,ABCB6 inh MLPCN,rCAG binder conf,DNA CAG counter,others
Cc1ccc(C)c(-c2cc(C(=O)NNC(=S)NCC(C)C)c3ccccc3n2)c1,1.2,-2.2,44.7*,97.0,67.1*,24.1*,DNA CAG DR=>29.9
C/C(=N\NC(=O)Cc1ccc(Cl)cc1)c1ccccc1O,0.8,0.4,1.9,99.0,nt,nt,
COC(=O)c1ccc(Sc2ccc(C)cc2)c(N)c1,0.1,0.2,-2.0,98.0,nt,nt,
Cc1ccccc1S(=O)(=O)N1C(c2ccc(Cl)cc2)CC=C(C(=O)O)C1c1cccc(Cl)c1 (stereo unspecified),-1.7,0.4,83.6*,nt,76.9*,40.4*,
Clc1ccc(-c2ccc(-c3nn4c(-c5ccco5)nnc4s3)o2)cc1,3.4,-0.4,34.7*,99.0,12.4,9.1*,
CC(C)C[C@H]1COc2cc(N3CCSCC3)ccc2S(=O)(=O)N1C,nt,nt,-0.3,nt,nt,nt,
CC1CCCN(C(=O)Cn2nnc(-c3ccccc3F)n2)C1 (stereo unspecified),-7.7,-2.0,-1.1,104.0,nt,nt,
Cc1c(CC(=O)NCC(=O)O)c(=O)oc2cc3occ(-c4ccccc4)c3cc12,-3.9,-1.3,23.5,95.0,nt,nt,
CC1=C(C(=O)c2ccccc2)C(c2ccc(N3CCOCC3)cc2)NC(=O)N1 (stereo unspecified),2.2,-0.3,0.7,219.0,nt,nt,
C/C(=N\NC(=O)c1ccc(-c2ccccc2)cc1)C1C(=O)c2ccccc2C1=O,7.9,-3.6,47.0*,102.0,82.8*,49.5*,
O=C(O)c1ccn2c(C(=O)c3ccc(Cl)cc3)c(-c3ccccc3)cc2c1,-18.1,0.1,67.9*,114.0,64.5*,23.3*,DNA CAG DR=i
CC(C)NC(=O)C1(C)CN(S(C)(=O)=O)CC(=O)N1CCc1ccccc1F (stereo unspecified),1.6,-0.7,0.8,nt,nt,nt,
CCCNC(=O)N[C@H]1C=C[C@H](CC(=O)NC2CCCCC2)O[C@@H]1CO,-5.7,-1.3,-1.4,nt,nt,nt,
O=C1S/C(=C\c2ccc(O)c([N+](=O)[O-])c2)C(=O)N1c1ccccc1Cl,1.5,0.6,47.8*,91.0,44.0*,11.3*,
O=C(O)CSCC(=O)N(Cc1ccccc1)c1nc(-c2ccccc2)c(-c2ccccc2)s1,5.3,-0.1,68.3*,100.0,85.6*,53.6*,
CS(=O)(=O)Nc1cccc(NC(=O)C2Cc3c(-c4ccco4)ccnc3O2)c1 (stereo unspecified),10.6,1.2,5.5,98.0,nt,nt,
Cc1cc(NS(=O)(=O)c2ccc(NC(=O)CCCOc3ccccc3C)cc2)no1,-0.4,-2.6,37.8*,96.0,33.7,8.8*,
